Reference: PubChem BioAssay (Tox21)
Results filed as inconclusive are left out. Where a call stands in place of a potency, no number is given. Active and inactive are the calls of the source. Unless noted, the call rests on the fitted dose curve; in most records, active means well fitted curve in the direction sought with a large enough effect in the repeat runs; inconclusive means weak or mixed curves; inactive means no such curve, though single readings can be large; an effect the other way counts as inactive or inconclusive.

Experiments:
[1] = qHTS assay to identify aromatase inhibitors - cell viability counter screen (AID 743084);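 further: cells stimulated with testosterone during compound exposure; nearly all actives have a fitted effect of over 55% in size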; further: potency means the concentration at half of the fitted maximal effect
[2] = target: Peroxisome proliferator-activated receptor gamma (Homo sapiens) (UniProt P37231); experiment: qHTS assay to identify small molecule antagonists of the peroxisome proliferator-activated receptor gamma (PPARg) signaling pathway (AID 743191; calls by dose curve; further: nearly all actives have a fitted effect of over 30% in size; further: potency means the concentration at half of the fitted maximal effect)
In short: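 GeneBLAzer PPARg UAS-bla HEK293H cells, 5 h post-plating, exposed to compounds 17 h at 37C. LiveBLAzer B/G FRET substrate added for 1 h at room temperature; beta-lactamase reporter read by fluorescence intensity.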

[3] = qHTS assay to identify small molecule antagonists of the peroxisome proliferator-activated receptor gamma (PPARg) signaling pathway - cell viability counter screen (AID 743194); conditions: Potency: co-treated with 50 nM rosiglitazone; further: nearly all actives have a fitted effect of over 55% in size
In short: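 Cytotoxicity counter screen in PPARg-bla HEK293H cells, same wells as reporter assay. Compounds plus 50 nM rosiglitazone (final) for 17 h at 37 C, then viability read by CellTiter-Glo luminescence.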

[4] = qHTS assay for small molecule agonists of the antioxidant response element (ARE) signaling pathway (AID 743202; active means well fitted activation curve with a large enough effect in the signal ratio in the repeat runs, not every such curve was filed as active; the % refers to the signal ratio; further: potency means the concentration at half of the fitted maximal effect)
In short: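 HepG2 ARE-bla reporter line, 2,000 cells/well; 5 h preincubation 37 C/5% CO2; compound (DMSO) 16 h 37 C; B/G FRET substrate 2 h RT; fluorescence intensity.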

[5] = qHTS assay for small molecule agonists of the antioxidant response element (ARE) signaling pathway - cell viability counter screen (AID 743203; calls by dose curve; further: nearly all actives have a fitted effect of over 55% in size; further: potency means the concentration at half of the fitted maximal effect)
In short: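 Cytotoxicity was tested in parallel with the ARE reporter screen. ARE-bla HepG2 cells were exposed to compounds for 16 hrs, and viability was taken from CellTiter-Glo luminescence.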

[6] = qHTS assay for small molecule activators of the heat shock response signaling pathway - cell viability counter screen (AID 743209); further: nearly all actives have a fitted effect of over 50% in size; further: potency means the concentration at half of the fitted maximal effect
In short: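 Cytotoxicity counter screen run in parallel with the HSE beta-lactamase reporter, using the same wells. HeLa HSE-bla cells received compound for 5 h at 37 C; ATP-based CellTiter-Glo luminescence was measured after 30 min at room temperature.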

[7] = qHTS assay to identify small molecule that activate the aryl hydrocarbon receptor (AhR) signaling pathway - cell viability counter screen (AID 743086);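 further: HepG2 liver cells carrying the AhR DRE luciferase reporter; series mostly up to about 70 µM; nearly all actives have a fitted effect of over 45% in size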
In short: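 HepG2-AhR-luc (HG2L7.5c1) cells, 4000/well, treated 24 h at 37 C with compound; viability measured as CellTiter-Fluor fluorescence after 30 min in the same wells as the luciferase read.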

[8] = qHTS assay for small molecule activators of the heat shock response signaling pathway (AID 743210; active means well fitted activation curve with a large enough effect in the signal ratio in the repeat runs, with a control signal flat, not every such curve was filed as active; the % refers to the signal ratio;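 further: HeLa cells with beta-lactamase reporter driven by heat shock elements; series mostly up to about 63 µM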)
In short: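 Beta-lactamase reporter read-out: FRET substrate fluorescence after 2.5 h at RT, following 5 h compound treatment at 37 C of HeLa cells carrying HSE-driven bla reporter; quantitative HTS format.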

[9] = target: Peroxisome proliferator-activated receptor gamma (Homo sapiens) (UniProt P37231); experiment: qHTS assay to identify small molecule agonists of the peroxisome proliferator-activated receptor gamma (PPARg) signaling pathway (AID 743094; active means well fitted activation curve with a large enough effect in the signal ratio in the repeat runs, not every such curve was filed as active; the % refers to the signal ratio)
In short: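 Cells from the PPARg UAS-bla HEK293H line are plated and incubated 5 h at 37C. Compounds in DMSO are pinned in and left 17 h at 37C. LiveBLAzer B/G substrate is then added for 1 h at room temperature before fluorescence is measured.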

[10] = target: Aryl hydrocarbon receptor (Homo sapiens) (UniProt P35869); experiment: qHTS assay to identify small molecule that activate the aryl hydrocarbon receptor (AhR) signaling pathway (AID 743085); further: nearly all actives have a fitted effect of over 15% in size; further: potency means the concentration at half of the fitted maximal effect;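 on activation: HG2L7.5c1 human HepG2 liver cells with stably integrated DRE-driven firefly reporter; series mostly up to about 70 µM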
In short: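 Steps: seed HepG2-AhR-luc cells; allow 5 h at 37C; pin-transfer test compound or vehicle; incubate 24 h at 37C; add viability dye (30 min, 37C) and read fluorescence; add luciferase substrate (30 min, RT) and read luminescence.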

Chain of Peroxisome proliferator-activated receptor gamma (Homo sapiens) (P37231 whole entry, looked up): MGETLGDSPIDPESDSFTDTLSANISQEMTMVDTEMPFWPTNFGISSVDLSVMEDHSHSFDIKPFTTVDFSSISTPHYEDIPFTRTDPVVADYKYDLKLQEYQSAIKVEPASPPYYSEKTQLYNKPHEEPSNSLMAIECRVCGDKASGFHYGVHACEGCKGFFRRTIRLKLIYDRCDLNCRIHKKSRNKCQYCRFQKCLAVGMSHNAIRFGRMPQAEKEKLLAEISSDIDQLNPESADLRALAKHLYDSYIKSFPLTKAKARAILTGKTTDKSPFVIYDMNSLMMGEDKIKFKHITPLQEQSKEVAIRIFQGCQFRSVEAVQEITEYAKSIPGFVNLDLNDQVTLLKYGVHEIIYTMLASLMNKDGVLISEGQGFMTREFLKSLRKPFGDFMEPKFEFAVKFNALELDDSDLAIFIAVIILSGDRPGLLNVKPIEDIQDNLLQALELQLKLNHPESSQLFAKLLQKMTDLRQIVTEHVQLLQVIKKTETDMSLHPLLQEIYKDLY
Chain of Aryl hydrocarbon receptor (Homo sapiens) (P35869 whole entry, looked up): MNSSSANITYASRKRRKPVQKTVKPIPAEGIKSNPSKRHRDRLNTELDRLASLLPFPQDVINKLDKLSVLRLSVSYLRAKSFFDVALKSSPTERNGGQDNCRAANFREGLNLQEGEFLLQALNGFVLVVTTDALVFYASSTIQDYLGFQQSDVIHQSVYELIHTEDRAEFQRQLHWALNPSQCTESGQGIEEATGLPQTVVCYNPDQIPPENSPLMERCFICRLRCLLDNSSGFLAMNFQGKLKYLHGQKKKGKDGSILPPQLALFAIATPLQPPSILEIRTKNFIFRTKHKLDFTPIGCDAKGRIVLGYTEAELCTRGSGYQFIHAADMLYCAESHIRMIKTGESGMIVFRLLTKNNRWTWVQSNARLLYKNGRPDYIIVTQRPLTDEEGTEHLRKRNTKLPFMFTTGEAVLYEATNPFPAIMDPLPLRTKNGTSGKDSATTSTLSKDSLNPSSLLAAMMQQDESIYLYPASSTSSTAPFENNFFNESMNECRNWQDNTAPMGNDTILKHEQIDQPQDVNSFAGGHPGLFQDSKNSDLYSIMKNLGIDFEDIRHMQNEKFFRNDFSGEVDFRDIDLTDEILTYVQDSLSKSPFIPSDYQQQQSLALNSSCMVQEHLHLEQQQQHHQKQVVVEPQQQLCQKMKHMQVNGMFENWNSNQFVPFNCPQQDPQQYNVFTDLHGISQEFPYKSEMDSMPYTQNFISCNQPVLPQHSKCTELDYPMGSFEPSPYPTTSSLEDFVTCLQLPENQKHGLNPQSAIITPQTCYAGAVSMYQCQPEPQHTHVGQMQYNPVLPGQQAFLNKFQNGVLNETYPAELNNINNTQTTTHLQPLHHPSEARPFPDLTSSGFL

Compound	Potency [1]	Potency [2]	Potency [3]	Potency [4]	Potency [5]	Potency [6]	outcome [7]	outcome [8]	outcome [9]	Potency [10]
CCN(CC)CCOC(=O)C(C)(c1ccccc1)c1ccccc1	inactive	inactive	inactive	inactive	inactive	inactive	–	–	–	–
CC(C(O)c1ccccc1)N(C)C/C=C/c1ccccc1 (centres undefined)	–	inactive	inactive	–	inactive	inactive	–	–	–	–
O=C1OC(CCN2CCCCC2)OC1(c1ccccc1)c1ccccc1 (centres undefined)	–	–	inactive	23.7 µM (active)	inactive	–	–	–	–	–
CN1C[C@@H](NS(=O)(=O)N(C)C)C[C@@H]2c3cccc4c3c(cn4C)C[C@H]21	–	–	inactive	inactive	inactive	inactive	inactive	inactive	–	–
Fc1ccc(C2(Cn3cncn3)OC2c2ccccc2Cl)cc1 (centres undefined)	inactive	–	inactive	inactive	inactive	inactive	–	inactive	inactive	–
CC1COC2(c3ccccc3Cl)c3cc(Cl)ccc3NC(=O)CN12 (centres undefined)	–	inactive	inactive	–	inactive	inactive	–	–	–	–
O=C(NCO)NCO	–	inactive	inactive	inactive	inactive	inactive	inactive	inactive	–	inactive
CN1CCC(N(Cc2ccccc2)c2ccccc2)CC1	–	inactive	inactive	–	inactive	inactive	–	inactive	–	–
CCOC(=O)C1(c2ccccc2)CCN(CCc2ccc(N)cc2)CC1	–	–	inactive	inactive	inactive	inactive	–	inactive	–	–
O=C(CCN1CC1)OCC(CO)(COC(=O)CCN1CC1)COC(=O)CCN1CC1	–	inactive	inactive	inactive	inactive	inactive	inactive	inactive	inactive	inactive
COC(=O)COc1ccc(Cl)cc1Cl	–	–	inactive	inactive	inactive	inactive	inactive	inactive	–	–
c1ccc(N2CCNCC2)cc1	–	–	inactive	inactive	inactive	inactive	–	–	–	–
CC1CCC(=O)O1 (centres undefined)	–	–	inactive	–	inactive	inactive	inactive	inactive	–	–
CCC#N	–	–	inactive	inactive	inactive	inactive	inactive	inactive	–	–
CCCCC(=O)Cl	–	–	–	–	inactive	inactive	inactive	inactive	–	–
Fc1cc(Br)ccc1CBr	–	inactive	inactive	inactive	inactive	inactive	–	inactive	–	–
COc1cccc2c1cc([N+](=O)[O-])c1c(C(=O)O)cc3c(c12)OCO3	24.3 µM (active)	–	–	–	17.2 µM (active)	3.89 µM (active)	–	inactive	–	–
CC1(C(=O)Nc2ccc(O)c(Cl)c2Cl)CCCCC1	–	inactive	inactive	–	inactive	inactive	inactive	inactive	inactive	inactive
C[C@]12CC[C@H]3[C@@H](CCC4=CC(=O)CC[C@@]43C)[C@@H]1CC[C@@H]2C(=O)O	–	–	inactive	–	inactive	inactive	–	–	–	–

Compound	Potency [1]	Potency [2]	Potency [3]	Potency [4]	Potency [5]	Potency [6]	outcome [7]	outcome [8]	outcome [9]	Potency [10]
ClCCCN1CCN(c2cccc(Cl)c2)CC1	–	inactive	–	6.68 µM (active)	inactive	inactive	–	inactive	–	–
CC1=C(C(=O)O)N2C(=O)[C@@H](N)[C@H]2SC1	–	inactive	inactive	inactive	inactive	inactive	–	–	–	–
O=S(=O)(O)C(F)(F)C(F)(F)C(F)(F)C(F)(F)C(F)(F)C(F)(F)F	–	inactive	–	–	inactive	inactive	inactive	inactive	inactive	inactive
CC(C(=O)c1ccccc1)N(C)C (centres undefined)	–	–	inactive	inactive	inactive	inactive	–	inactive	–	–
CCOP(=S)(Oc1cnc(C(C)(C)C)nc1)OC(C)C (centres undefined)	–	inactive	–	–	inactive	inactive	inactive	–	inactive	54.5 µM (active)
CCC(=O)C(CCN(C)C)(c1ccccc1)c1ccccc1	–	inactive	inactive	inactive	inactive	inactive	–	–	–	–
O=C1CN2CCOC2(c2ccccc2Cl)c2cc(Cl)ccc2N1 (centres undefined)	–	–	inactive	–	inactive	inactive	–	inactive	–	–
CCOC(=O)C(c1c(O)c2ccccc2oc1=O)c1c(O)c2ccccc2oc1=O	–	7.5 µM (active)	inactive	–	inactive	inactive	–	inactive	–	–
NC1=NC(=O)C(c2ccccc2)O1 (centres undefined)	–	–	inactive	inactive	inactive	inactive	inactive	inactive	–	–
CCNc1nc(NC(C)C)nc(OC)n1	–	–	inactive	inactive	inactive	inactive	inactive	inactive	inactive	–
Clc1ccccc1N1CCNCC1	–	inactive	inactive	–	inactive	inactive	–	inactive	–	–
COc1cccc(C(=O)NN(C(=O)c2cc(C)cc(C)c2)C(C)(C)C)c1C	–	inactive	inactive	–	inactive	inactive	–	inactive	–	–
COCC(=O)N(c1c(C)cccc1C)N1CCOC1=O	inactive	–	–	inactive	inactive	inactive	inactive	inactive	–	–
O=[N+]([O-])c1cc(Cl)c(Cl)c(Cl)c1	–	–	inactive	–	inactive	–	inactive	–	inactive	inactive
Nc1c(Br)cc([N+](=O)[O-])cc1[N+](=O)[O-]	–	–	inactive	–	inactive	inactive	–	inactive	–	13.8 µM (active)
COP(=S)(OC)Oc1ccc(S(N)(=O)=O)cc1	inactive	inactive	inactive	inactive	inactive	inactive	–	inactive	inactive	–
CC(C)(C)NCC(O)c1cc(Cl)c(N)c(Cl)c1 (centres undefined)	–	inactive	inactive	inactive	inactive	inactive	inactive	inactive	inactive	inactive
CC(C=O)Cc1ccc2c(c1)OCO2 (centres undefined)	–	–	inactive	inactive	inactive	inactive	inactive	inactive	inactive	inactive
